A selection: hits, their analogues and other compounds. The true share with any hit is near 19%.
TDP1 cell CPT = DT40-hTDP1 cell growth loss with CPT | chicken DT40 Tdp1-/-;hTDP1 cells + 20 nM CPT, ATP luminescence, 48 h | Potency, µM (series often up to 46.2 µM), actives largely listed as inhibitors | 420,000 tested, 12% active | AID 686979; also: nearly all actives have a fitted effect of over 55% in size
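Chicken DT40 Tdp1-/- cells stably complemented with human TDP1 were seeded at 400 cells/well in medium containing 20 nM camptothecin, exposed to pin-transferred compounds, and grown at 37 °C for at least 48 hr. Viability was read as ATP luminescence.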
HT1080-NT tox = kills 2HG-producing HT-1080-NT fibrosarcoma cells; HT-1080-NT fibrosarcoma viability, CellTiter-Glo ATP luminescence, 48 h; 360,000 tested, 1.6% active; Potency, µM (titrated, usually from 46.1 µM), hits mostly cytotoxic;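 also: NT is the 2HG producing partner of a matched IDH1 knockdown line; nearly all actives have a fitted effect of over 55% in size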
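Compounds were tested in concentration-response format on HT-1080-NT cells for 48 hours at 37 degrees C. Cell viability came from CellTiter-Glo luminescence; curves were classified by r2, response magnitude and activity.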
DT40 TDP1 no CPT = qHTS for Inhibitors of human tyrosyl-DNA phosphodiesterase 1 (TDP1): qHTS in cells in absence of CPT; AID 686978, 2013; 420,000 tested, 15% active; Potency, µM (doses to about 46.2 µM), most hits filed as inhibitors; DT40 Tdp1-/- hTDP1 cells, no CPT, ATP luminescence, 48 h; also: nearly all actives have a fitted effect of over 55% in size
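Chicken DT40 Tdp1-/- cells complemented with human TDP1, screened without camptothecin (DMSO vehicle only), 400 cells/well. Compounds pin-transferred, cells incubated at 37 °C for at least 48 hr. Growth read as ATP-dependent luminescence (CellTiter-Glo, 30 min at RT).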
IL-1B inflam inh = inflammasome signaling inhibition, IL-1 beta readout; 360,000 tested, 4.7% active; AID 743279; activity change, % at 57.5 µM; THP-1 LPS/ATP IL-1B secretion, AlphaLISA, 16 h; active compounds read low; in the data active = activity change below about -50%; inconclusive = mostly about -30% to -49%
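Secreted IL-1B measured by AlphaLISA bead assay after 16 h compound exposure of THP-1 cells; compounds (final up to 57.5 uM) added 1 h before LPS (250 ng/mL) and ATP (1.25 mM) stimulation; lower signal means less secretion.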
HT1080 IDH1KD tx = toxicity to HT-1080 IDH1 knockdown cells (counter line). HT-1080 IDH1 knockdown viability, ATP luminescence, 48 h. Potency, µM (titrated, usually from 46.1 µM), hits mostly cytotoxic. 360,000 tested, 2% active. AID 686971
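Luminescent ATP read-out (CellTiter-Glo, 10 min at room temperature) after 48 h compound exposure at 37 °C gave viability of IDH1-knockdown HT-1080 cells. Activity was normalised to DMSO and cell-free wells, then fitted as concentration-response curves.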
Numbers stand for hits; 0 = inactive; ? = inconclusive; - = no result given; [ ] = another dose, or the depositor's remark. Unless noted, calls follow the shape of the dose curve; as a rule, active = well fitted curve in the direction sought with a large enough effect; inconclusive = small, poorly fitted or top-dose-only effect, or another doubt; inactive = no such curve, though single readings can be large; an effect the other way counts as inactive or inconclusive.

SMILES	TDP1 cell CPT	HT1080-NT tox	DT40 TDP1 no CPT	IL-1B inflam inh	HT1080 IDH1KD tx
OC(CNCCNc1ncccc1C(F)(F)F)COc1ccc(F)cc1 (centres undefined)	0	0	?	-82	?
CCc1nc2ccc(C(=O)N3CCCCC3)cn2c1N(C)CCCc1ccccc1	?	0	?	0	0
Cn1c(SCCN2CCOCC2)nc2sc3c(c2c1=O)CCCC3	0	0	0	0	0
COc1ccc(C=CC(=O)C=CC=Cc2ccccc2)cc1	?	0	?	-51.7	?
COc1ccc(OC)c(C2CC(=O)c3c([nH]c(C(=O)OCc4ccc(C)cc4)c3C)C2)c1 (centres undefined)	4.61µM	-	0.651µM	-	-
COc1ccc(-c2cn3c(C)c(C(=O)N4CCN(c5ccccc5F)CC4)sc3n2)cc1	23.1µM	0	18.4µM	0	0
Nc1ncnc2nc(SCCOc3ccc(Cl)cc3)[nH]c12	0	0	0	0	0
COC(=O)[C@]12CCCCC=C1N(CCC1=CCCCC1)C(=O)[C@H](CC(=O)N1CCN(C(=O)C3CC3)CC1)C2	?	0	16µM	0	0
COc1ccc(S(=O)(=O)Nc2ccc(O)c3ccccc23)cc1	3.3µM	0	4.6µM	0	0
CCCN(CCC)CCCNC(=O)C1c2cc(OC)c(OC)cc2C(=O)N(C)C1c1cccnc1 (centres undefined)	0	0	0	?	0
CCOC(=O)C1(CC2CC2)CCN(Cc2cnc(-c3ccccc3C)nc2)CC1	15µM	0	18µM	0	0
O=c1cc(-c2ccccc2)[nH]n1-c1ccc([N+](=O)[O-])cc1	18µM	?	?	-64	13µM
COc1cc(=O)n2c(c1C(=O)N(C)Cc1nonc1C)CCN(Cc1ccc(F)cc1)CC2	0[9.04 µM]	-	0	-	-
O=C(Nc1ccccc1)c1ccc(Br)c(S(=O)(=O)Nc2ccccn2)c1	0	0	0	0	0
CC(C)(C)c1ccc(C(=O)Nc2ccc(C(=O)NCc3cccnc3)cc2)cc1	2.6µM	1.6µM	1.8µM	0	1µM
COc1ccc(S(=O)(=O)Nc2cc3c4c(c2)CCC(=O)N4CCC3)cc1C	16.4µM	0	?	0	0
CCc1ccc(S(=O)(=O)N2CCN(C(=O)C3CCN(C(C)=O)CC3)CC2)cc1	0	0	0	0	0
CCOc1ccc(Br)cc1/C=N/NC(=O)c1ccncc1	?	0	?	0	0
O=C(CN1CCN(S(=O)(=O)c2ccc(F)cc2)CC1)Nc1cccc(C(F)(F)F)c1	?	0	0	-69	0
C=CCNc1nc(S(=O)Cc2ccc(C)cc2)nc2c1CCCC2 (centres undefined)	?	0	?	0	0
CCOc1ccc(N2CC(C(=O)Nc3ccccc3N3CCOCC3)CC2=O)cc1 (centres undefined)	?	0	0	0	0
CCCCOc1ccc(-c2n[nH]c(=S)n2Cc2ccccc2)cc1	?	?	26µM	0	0
C#CCOCCOCCOCCNc1nc(N2CCN(C(=O)CCCCCCCCCCNC(=O)[C@H]([C@@H](C)CC)n3cc(CCCCCN)nn3)CC2)nc(N2CCN(C(=O)CCCCCCCCCCNC(=O)[C@@H]([C@H](C)O)n3cc(C)nn3)CC2)n1	16.4µM	?	?	-68.3	?
COC(=O)c1cc2occc2n1CC(=O)Nc1ccc(N(C)C)cc1	0	-	0	-	-
CN(C)CCNC(=O)C(c1ccccc1)c1ccccc1	0	0	0	0	0
CCOC(=O)[C@]12CCCC=C1N(Cc1ccccc1)C(=O)[C@H](CC(=O)NCc1cccc3ccccc13)C2	18µM	?	0	0	?
CCN(CC)S(=O)(=O)c1cc(NC(=O)Cc2ccc(S(=O)(=O)N3CCOCC3)s2)ccc1Cl	21µM	0	13µM	0	?
OCCc1c[nH]c2ccc(C(F)(F)F)cc12	0	0	0	0	0
COc1cccc(NC(=O)c2sc(NC(=O)c3ccncc3)nc2C)c1	0	0	0	0	0
COc1cccc(C=Nc2cc(C(C)C)c(O)cc2C)c1O	4.1µM	0	3.3µM	?	0

Assay outcomes from PubChem BioAssay.
